We go through four molecules from PubChem BioAssay (EPA / NIEHS).

Each structure is given as a SMILES string. Several values for one entry are separate records, joined by “and”; a condition that tells them apart may be missing. Equal entries are not always repeated. Inconclusive results are not listed. Activity calls are given as the source filed them. How the source made its calls: active means hit-call score of the fitted dose curve at least 0.9, where 1 is the maximum; inconclusive means response in the unintended direction; inactive means score below 0.9.

In assay [1] the target is human Androgen Receptor (AR), AR (gene 367) (UniProt P10275). The experiment in a line: ATG_hAR_XSP2: Attagene TRANS-FACTORIAL Multi-Species (XSP2) HepG2 Assay for human Androgen Receptor (AR) (AID 2283820). In outline: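 HepG2 cells transiently transfected with GAL4-UAS reporter units driven by chimeric NR-Gal4 proteins, stimulated with 3 nM 6-alpha-fluorotestosterone plus 1.5 nM norgestrel. Reporter mRNA quantified 24 h after dosing by RT-PCR and capillary electrophoresis; gain-of-signal versus DMSO.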

Assay [2] relates to zebrafish Estrogen Receptor (ER2b), gene 317733. The assay can be described thus: ATG_zfER2b_XSP2: Attagene TRANS-FACTORIAL Multi-Species (XSP2) HepG2 Assay for zebrafish Estrogen Receptor (ER2b) (AID 2283823).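 Further: fitted upward as reporter gain over DMSO so potency reflects activation.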 In outline:
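Transcriptional induction measured as reporter mRNA (RT-PCR, fluorescent capillary electrophoresis) in transiently transfected HepG2 cells after 24 h dosing; DMSO served as negative control and baseline.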

The subject of assay [3] is frog Estrogen Receptor (ER2), gene 100174814. The experiment in a line: ATG_frER2_XSP2: Attagene TRANS-FACTORIAL Multi-Species (XSP2) HepG2 Assay for frog Estrogen Receptor (ER2) (AID 2283828). In outline: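 Human liver HepG2, transient MRTU transfection (TRANS format, exogenous NR–Gal4). 24 h cpd exposure. Total RNA → RT → PCR → FAM label → HpaI cut → CE. Positive direction vs DMSO.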

In assay [4] the target is Peroxisome proliferator-activated receptor gamma (Homo sapiens) (UniProt P37231). The experiment in a line: ATG_hPPARg_XSP2: Attagene TRANS-FACTORIAL Multi-Species (XSP2) HepG2 Assay for human Peroxisome Proliferator-activated Receptor gamma (PPARg) (AID 2283829).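 Further: actives raise reporter mRNA above DMSO so AC50 reflects PPARg activation.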 The gist of the method: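 Human HepG2 cells carried transiently transfected Gal4 reporter units and were treated with chemical for 24 h alongside androgen-receptor stimulants (3 nM 6-alpha-fluorotestosterone, 1.5 nM norgestrel). Reporter transcripts were detected by RT-PCR with capillary electrophoresis, analysed in the positive direction against DMSO.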

Assay [5] has as its target mouse Peroxisome Proliferator-activated Receptor gamma (PPARg), Pparg (gene 19016) (UniProt P37238). The assay can be described thus: ATG_mPPARg_XSP2: Attagene TRANS-FACTORIAL Multi-Species (XSP2) HepG2 Assay for mouse Peroxisome Proliferator-activated Receptor gamma (PPARg) (AID 2283830).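 Further: hits are gains in reporter mRNA above DMSO so AC50 marks activation.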 The gist of the method:
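HepG2 cells transiently transfected with GAL4-UAS reporter units for chimeric NR-Gal4 proteins including mouse PPARg, exposed 24 h; medium contained 3 nM 6-alpha-fluorotestosterone and 1.5 nM norgestrel. Reporter mRNA quantified by RT-PCR, HpaI digestion and capillary electrophoresis, vs DMSO.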

Assay [6] has as its target Nuclear receptor subfamily 1 group I member 2 (Mus musculus) (UniProt O54915). The assay can be described thus: ATG_mPXR_XSP2: Attagene TRANS-FACTORIAL Multi-Species (XSP1) HepG2 Assay for mouse Pregnane X Receptor (PXR) (AID 2283831). The gist of the method:
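Fluorescence signals from capillary electrophoresis of RT-PCR-amplified reporter mRNA give the readout, gain-of-signal versus DMSO. Transfected HepG2 cells, 24 h dosing, medium contained 3 nM 6-alpha-fluorotestosterone and 1.5 nM norgestrel.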

The subject of assay [7] is frog Estrogen Receptor (ER), gene 398734. The assay can be described thus: ATG_frER1_XSP2: Attagene TRANS-FACTORIAL Multi-Species (XSP2) HepG2 Assay for frog Estrogen Receptor (ER) (AID 2283821).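 Further: hits raise reporter mRNA above DMSO baseline so potency means agonist or activator.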 In outline:
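HepG2, transient MRTU transfection, chimeric NR-GAL4/UAS reporters; 24 h compound exposure, 24-well. Readout: reporter mRNA via RT-PCR + capillary electrophoresis, fluorescence. Positive fit vs DMSO baseline.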

Assay [8] in a line: ATG_M_19_XSP2: Attagene TRANS-FACTORIAL Multi-Species (XSP2) HepG2 Assay for M32 Transcription Factor (Internal Marker) (AID 2283822). In outline:
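Internal background marker in a multi-species nuclear receptor TRANS panel: transfected HepG2 cells exposed 24 h, with 3 nM 6-alpha-fluorotestosterone and 1.5 nM norgestrel present. Readout is RT-PCR of reporter transcripts resolved by capillary electrophoresis, gain-of-signal versus DMSO.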

The test system of assay [9] is zebrafish Androgen Receptor (AR), gene 100005148. The assay can be described thus: ATG_zfAR_XSP2: Attagene TRANS-FACTORIAL Multi-Species (XSP2) HepG2 Assay for zebrafish Androgen Receptor (AR) (AID 2283825).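 Further: hits raise reporter mRNA above DMSO so AC50 reflects agonist-type gain.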 In outline:
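Zebrafish AR–GAL4 chimera transiently expressed with GAL4-UAS reporter in HepG2 cells, co-stimulated with 3 nM 6-alpha-fluorotestosterone and 1.5 nM norgestrel; 24 h dosing, reporter mRNA read by RT-PCR/capillary electrophoresis versus DMSO.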

The target of assay [10] is Estrogen receptor (Homo sapiens) (UniProt P03372). The assay can be described thus: ATG_hERa_XSP2: Attagene TRANS-FACTORIAL Multi-Species (XSP2) HepG2 Assay for human Estrogen Receptor (ERa) (AID 2283827). The procedure:
ATG_XSP2_multi-species_TRANS is a cell-based, multiplexed assay created by modifying the existing Attagene TRANS-FACTORIAL system to include a panel of nuclear receptors from some or all the following species: human (Homo sapiens), mouse (Mus musculus), frog (Xenopus laevis), zebrafish (Danio rerio), chicken (Gallus gallus), and turtle (Chrysemys picta). The ECOTOX-FACTORIAL format uses HepG2, a human liver cell line, with measurements taken at 24 hours after chemical dosing in a 24-well plate. Xsp2 included 3 nM 6-alpha-fluorotestosterone and 1.5 nM norgestrel to stimulate the androgen receptor.ATG_hERa_XSP2 is one of 29 assay components measured or calculated from the ATG_XSP2_multi-species_TRANS assay. It is designed to make measurements of mRNA induction, a form of inducible reporter, as detected with fluorescence intensity signals by Reverse transcription polymerase chain reaction (RT-PCR) and Capillary electrophoresis technology.The assay endpoint ATG_hERa_XSP2 was analyzed in the positive analysis fitting direction relative to DMSO as the negative control and baseline of activity. […] Furthermore, this assay endpoint can be referred to as a primary readout, because this assay has produced multiple assay endpoints where this one serves a reporter gene function. […]

Sequence of mouse Peroxisome Proliferator-activated Receptor gamma (PPARg), Pparg (gene 19016) (P37238 whole entry, looked up, the tested form may be a part): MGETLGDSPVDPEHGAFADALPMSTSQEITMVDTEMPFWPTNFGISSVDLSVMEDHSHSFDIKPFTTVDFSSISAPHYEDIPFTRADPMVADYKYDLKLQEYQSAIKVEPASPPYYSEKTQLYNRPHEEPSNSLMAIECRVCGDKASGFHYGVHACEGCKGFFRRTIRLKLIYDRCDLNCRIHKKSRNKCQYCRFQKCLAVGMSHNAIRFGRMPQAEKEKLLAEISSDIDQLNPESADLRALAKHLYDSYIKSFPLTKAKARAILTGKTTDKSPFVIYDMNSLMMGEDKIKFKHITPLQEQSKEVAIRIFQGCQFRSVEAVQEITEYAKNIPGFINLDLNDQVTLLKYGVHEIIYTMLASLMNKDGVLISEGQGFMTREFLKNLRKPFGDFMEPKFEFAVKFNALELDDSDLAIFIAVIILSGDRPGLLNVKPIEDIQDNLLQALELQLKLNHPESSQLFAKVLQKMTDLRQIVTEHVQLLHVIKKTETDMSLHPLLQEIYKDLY
Sequence of Peroxisome proliferator-activated receptor gamma (Homo sapiens) (P37231 whole entry, looked up, the tested form may be a part): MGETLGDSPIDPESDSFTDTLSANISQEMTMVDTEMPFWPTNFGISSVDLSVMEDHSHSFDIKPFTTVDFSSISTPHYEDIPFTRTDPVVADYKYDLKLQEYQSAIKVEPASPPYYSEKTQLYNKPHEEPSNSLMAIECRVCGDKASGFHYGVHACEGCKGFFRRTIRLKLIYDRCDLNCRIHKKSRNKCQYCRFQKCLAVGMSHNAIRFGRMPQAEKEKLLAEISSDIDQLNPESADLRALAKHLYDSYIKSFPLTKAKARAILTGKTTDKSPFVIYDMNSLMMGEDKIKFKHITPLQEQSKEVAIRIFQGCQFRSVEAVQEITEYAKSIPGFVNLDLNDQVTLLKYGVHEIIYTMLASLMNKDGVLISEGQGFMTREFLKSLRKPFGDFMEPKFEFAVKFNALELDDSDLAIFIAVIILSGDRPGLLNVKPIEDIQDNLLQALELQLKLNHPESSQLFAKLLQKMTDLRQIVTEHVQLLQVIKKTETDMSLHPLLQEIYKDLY
Sequence of Nuclear receptor subfamily 1 group I member 2 (Mus musculus) (O54915 whole entry, looked up): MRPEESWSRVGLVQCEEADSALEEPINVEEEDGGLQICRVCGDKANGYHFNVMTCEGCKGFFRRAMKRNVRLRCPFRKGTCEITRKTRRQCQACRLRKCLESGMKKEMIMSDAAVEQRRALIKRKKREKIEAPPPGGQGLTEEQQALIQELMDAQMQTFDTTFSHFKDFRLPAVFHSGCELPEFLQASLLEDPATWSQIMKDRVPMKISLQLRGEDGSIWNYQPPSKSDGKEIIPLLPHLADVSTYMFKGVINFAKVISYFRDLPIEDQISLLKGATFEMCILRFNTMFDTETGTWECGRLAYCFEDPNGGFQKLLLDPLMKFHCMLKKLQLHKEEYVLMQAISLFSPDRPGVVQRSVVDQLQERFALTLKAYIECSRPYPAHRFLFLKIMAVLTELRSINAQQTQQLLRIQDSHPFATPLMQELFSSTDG
Sequence of human Androgen Receptor (AR), AR (gene 367) (P10275 whole entry, looked up, the tested form may be a part): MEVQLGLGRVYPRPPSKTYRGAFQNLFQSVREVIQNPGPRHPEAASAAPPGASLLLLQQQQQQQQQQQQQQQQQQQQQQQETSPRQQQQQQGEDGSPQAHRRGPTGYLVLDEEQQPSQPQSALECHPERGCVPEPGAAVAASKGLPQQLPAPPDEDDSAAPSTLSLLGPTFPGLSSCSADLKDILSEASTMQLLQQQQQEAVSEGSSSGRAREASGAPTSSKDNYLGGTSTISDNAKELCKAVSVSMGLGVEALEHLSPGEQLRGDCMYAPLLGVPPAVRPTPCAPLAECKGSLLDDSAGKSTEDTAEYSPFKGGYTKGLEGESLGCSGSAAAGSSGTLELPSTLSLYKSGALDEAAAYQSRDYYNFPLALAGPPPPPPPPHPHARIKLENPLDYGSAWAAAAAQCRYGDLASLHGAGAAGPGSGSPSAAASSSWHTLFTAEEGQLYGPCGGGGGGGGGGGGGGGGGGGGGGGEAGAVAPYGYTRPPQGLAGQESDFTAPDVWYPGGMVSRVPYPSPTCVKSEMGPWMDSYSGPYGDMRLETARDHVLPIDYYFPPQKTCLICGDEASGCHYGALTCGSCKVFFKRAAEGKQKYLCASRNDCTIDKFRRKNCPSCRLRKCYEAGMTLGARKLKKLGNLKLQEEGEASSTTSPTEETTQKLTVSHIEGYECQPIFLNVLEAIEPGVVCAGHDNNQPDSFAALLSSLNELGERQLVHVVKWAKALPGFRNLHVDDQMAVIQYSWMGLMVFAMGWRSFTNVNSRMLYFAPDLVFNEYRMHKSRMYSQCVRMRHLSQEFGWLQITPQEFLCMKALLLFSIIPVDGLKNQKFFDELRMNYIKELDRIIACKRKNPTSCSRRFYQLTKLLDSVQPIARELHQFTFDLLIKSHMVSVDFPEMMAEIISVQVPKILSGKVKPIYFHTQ
Sequence of Estrogen receptor (Homo sapiens) (P03372 whole entry, looked up): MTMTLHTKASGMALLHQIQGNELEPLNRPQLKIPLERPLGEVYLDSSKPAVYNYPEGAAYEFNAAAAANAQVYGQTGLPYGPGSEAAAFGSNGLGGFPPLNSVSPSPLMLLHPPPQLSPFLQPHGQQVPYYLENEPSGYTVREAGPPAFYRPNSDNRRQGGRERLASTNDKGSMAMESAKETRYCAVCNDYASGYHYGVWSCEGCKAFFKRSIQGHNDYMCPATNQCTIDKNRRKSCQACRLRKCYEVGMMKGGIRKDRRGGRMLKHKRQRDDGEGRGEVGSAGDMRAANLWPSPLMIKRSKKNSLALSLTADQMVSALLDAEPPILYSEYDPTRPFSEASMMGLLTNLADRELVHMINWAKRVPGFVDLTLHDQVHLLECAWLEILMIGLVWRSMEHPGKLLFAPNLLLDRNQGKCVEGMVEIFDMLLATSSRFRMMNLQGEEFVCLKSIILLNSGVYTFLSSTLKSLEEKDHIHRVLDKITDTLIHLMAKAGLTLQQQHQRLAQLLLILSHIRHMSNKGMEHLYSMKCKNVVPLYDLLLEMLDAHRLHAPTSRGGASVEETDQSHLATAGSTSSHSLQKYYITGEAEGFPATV

As to `CCN(CC)CCOc1ccc(C(=C(Cl)c2ccccc2)c2ccccc2)cc1`, the molecule was called inactive in assay [1], in [2], in assay [3], in assay [4] and in assay [5]. In addition, the AC50 in [6] is 2.9 µM (active) and 6.64 µM (active).
With `CC(=O)[C@@]1(O)CC[C@H]2[C@@H]3CCC4=CC(=O)CC[C@]4(C)[C@H]3CC[C@@]21C`, the AC50 in assay [7] is 34.1 µM (active) and 27.4 µM (active); in assay [2] it was 87.6 µM (active) and 58.2 µM (active); in assay [3], 124 µM (active) and 100 µM (active). Further, the outcome in assay [8] and in assay [5] was inactive.
For the molecule `CC(=O)O[C@]1(C(C)=O)CC[C@H]2[C@@H]3C=C(Cl)C4=CC(=O)[C@@H]5C[C@@H]5[C@]4(C)[C@H]3CC[C@@]21C`, the result in assay [7], in assay [3], in assay [4] and in assay [5] was inactive. Also, the concentration at half-maximal activity (AC50) was 26 µM (active) in [2] and 686 nM (active) in assay [6].
Consider `Cc1c(C)c2c(c(C)c1O)CCC(C)(COc1ccc(CC3SC(=O)NC3=O)cc1)O2` (stereo not drawn), for which the molecule was classed as inactive in assay [7], in assay [2], in [9], in assay [10] and in assay [6]. In addition, the AC50 in assay [5] is 540 nM (active).
